Experimental data published in PubChem BioAssay (Tox21).
Results filed as inconclusive are left out. Entries that show only a call come without a potency. Activity calls are given as the source filed them. Calls come from the whole dose curve; as a rule, active = well fitted activation curve with a large enough effect in the repeat runs; inconclusive = weak or mixed curves; inactive = flat fitted curve, though single readings scatter.

assay: A CellTox Green Cytotoxicity Assay to monitor cytotoxicity in HepG2 cells - 32 hour (AID 1224883); conditions: CellTox Green fluorescence; series mostly up to 76.8 µM; note: nearly all actives have a fitted effect of over 50% in size
Description: National Center for Advancing Translational Sciences [NCATS]
NIH Chemical Genomics Center [NCGC]
U.S. Environmental Protection Agency [EPA]
National Institutes of Environmental Health Sciences [NIEHS]
National Toxicology Program [NTP]
Cell-based models are critical for drug discovery. Determining the natural cytotoxic effects resulting from test compounds is an essential research activity. A CellTox Green Cytotoxicity Assay to monitor cytotoxicity in real time of continues cell culture during 40 hours of the compound treatment was used to screen Tox21 10K library compounds in HepG2 cells. CellTox Green Cytotoxicity Assay is a nonlytic, homogeneous, biofluorescent method to measure cytotoxicity in cell culture after experimental manipulation. The assay system uses a proprietary asymmetric cyanine dye that is excluded from viable cells but preferentially stains the dead cell's DNA. […] Viable cells produce no appreciable increases in fluorescence. Therefore, the fluorescence signal produced by the binding interaction with dead cell DNA is proportional to cytotoxicity.
The mixture of HepG2 cell suspension and reagents were dispensed at 600cells/6 ul/well in 1536-well tissue culture treated black solid bottom plates using a Multidrop dispenser. After the assay plates were incubated at a 37 C/5% CO2 incubator for 5 hours, 23 nL of compounds dissolved in DMSO, positive and negative controls was transferred to the assay plate by a pintool work station. The plates were incubated at 37 C for 40 hours. The fluorescence intensity were measured at 0h, 8h, 16h, 24h, 32h and 40h time points using ViewLux plate reader during compound treatment.
Potency is the fitted concentration of half-maximal effect.

SMILES | cytotoxicity increase | Potency
S=C(SSSSSSC(=S)N1CCCCC1)N1CCCCC1 | 16.8% [at 15.8 µM] (inactive) | 
CO[Si](CCCNCCNCCN)(OC)OC |  | inactive
CCCCCCCCCCCCCC[n+]1ccccc1 |  | 11 µM (active)
COc1cccc(O)c1 |  | inactive
CCCCCCCCCCOCC(O)CN (stereo not given) |  | 13.4 µM (active)
CO[Si](CCC1CCC2OC2C1)(OC)OC (stereo not given) |  | inactive
O=C1OC(=O)c2ccc3c4c(ccc1c24)C(=O)OC3=O |  | inactive
CC(C)c1ccc(O)c(C(C)C)c1 |  | 27.5 µM (active)
O=C(O)CC(=O)O |  | inactive
CS(C)(=O)=O |  | inactive
CCCCCCCC/C=C\CCCCCCCC(=O)OCCOC(=O)CCCCCCC/C=C\CCCCCCCC |  | inactive
COc1ccccc1C=O |  | inactive
Cc1cc(C)c(C=O)c(C)c1 |  | inactive
CC1CNCC(C)O1 (stereo not given) |  | inactive
OCCN1CN(CCO)CN(CCO)C1 |  | inactive
CN(C)c1ccc(N=NS(=O)(=O)O)cc1 |  | inactive
CCCCCCCC/C=C\CCCCCCCC(=O)NCc1ccc(O)c(OC)c1 |  | inactive
NC(=O)c1nc(-c2cccc(-c3cc(F)ccc3OCC(F)(F)C(F)(F)F)c2)n[nH]1 |  | 43.6 µM (active)
Cc1cccc(C)c1NC(=O)CN1CCN(CCCC(c2ccc(F)cc2)c2ccc(F)cc2)CC1 |  | 23.9 µM (active)
Nc1cc(Cl)c([N+](=O)[O-])cc1O |  | inactive

SMILES | cytotoxicity increase | Potency
O=CC1CC1 |  | inactive
CC=O |  | 36.3 µM (active)
CC(=O)Oc1ccc(C2(c3ccc(OC(C)=O)cc3)C(=O)Nc3ccccc32)cc1 |  | inactive
CCCCCCCC(C)=O |  | inactive
CCCCN(C)C |  | inactive
CC1CCCCN1CCCOC(=O)c1ccc(OC2CCCCC2)cc1 (stereo not given) |  | 26.8 µM (active)
O[C@@H](c1cc(C(F)(F)F)nc2c(C(F)(F)F)cccc12)[C@H]1CCCCN1 |  | 19 µM (active)
CCCCCCC(C)Nc1ccc(Nc2ccccc2)cc1 (stereo not given) |  | inactive
Cc1cnccn1 |  | inactive
O=C(c1ccccc1)c1cc(Cl)ccc1O |  | inactive
CN(Cc1cc(Br)cc(Br)c1N)C1CCCCC1 |  | 12 µM (active)
Clc1nc2ccccc2s1 |  | inactive
CCOCN(C(=O)CS(=O)(=O)O)c1c(C)cccc1CC |  | inactive
CCOC(=O)CC(C)O (stereo not given) |  | inactive
CC(C)=C1CC[C@@H](C)CC1=O |  | inactive
CN1CN(C)CN(C)C1 |  | inactive
CCc1cccc(CC)c1N(COC)C(=O)CS(=O)(=O)O |  | inactive
Cn1cnc2ncnc(N)c21 |  | inactive
CC(C)(C)c1n[nH]c(=O)n(N)c1=O |  | inactive
CCc1cccc(C)c1 |  | inactive
